The source made the active and inactive calls. The calls were made as follows: active = hit-call score of the fitted dose curve at least 0.9, where 1 is the maximum; inactive = score below 0.9.

Retinoic acid receptor alpha (Homo sapiens), sequence (P10276 whole entry, looked up): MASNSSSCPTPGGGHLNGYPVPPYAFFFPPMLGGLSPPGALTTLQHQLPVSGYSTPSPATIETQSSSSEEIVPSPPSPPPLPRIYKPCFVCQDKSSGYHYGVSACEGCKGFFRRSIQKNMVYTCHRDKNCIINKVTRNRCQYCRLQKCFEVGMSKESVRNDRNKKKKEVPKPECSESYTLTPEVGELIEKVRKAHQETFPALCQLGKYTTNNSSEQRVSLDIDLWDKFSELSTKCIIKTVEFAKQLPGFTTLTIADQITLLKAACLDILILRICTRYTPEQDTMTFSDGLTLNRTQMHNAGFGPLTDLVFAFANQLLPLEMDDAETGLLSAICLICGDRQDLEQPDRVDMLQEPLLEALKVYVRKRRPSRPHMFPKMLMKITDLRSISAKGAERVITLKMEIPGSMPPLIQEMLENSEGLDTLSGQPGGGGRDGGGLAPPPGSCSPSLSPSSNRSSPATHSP

In the assay the target is Retinoic acid receptor alpha (Homo sapiens) (UniProt P10276). Kind of assay: ATG_DR5_RAR_CIS: Attagene CIS-FACTORIAL HepG2 Assay for human Retinoic Acid Receptor Alpha (RARE), DR5 submotif (AID 2282934).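 As to AC50: reporter responds to endogenous RAR alpha beta and gamma in HepG2 not RARA alone.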 To be noted: HepG2 Attagene cis-factorial RARE DR5 reporter, mRNA; actives raise or lower the signal. The gist of the method:
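Read-out: DR5-driven reporter transcript measured by RT-PCR, 6-FAM primer extension, HpaI digest and capillary electrophoresis. Human HepG2 liver cells carry transiently transfected cis-element reporter constructs; dosing lasts 24 h. Gain or loss of signal fitted against DMSO baseline.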
As for `Nc1ccc(N=Nc2ccccc2)cc1`, the compound was classed as inactive.

As usually defined, the AC50 is the concentration giving half of the maximal activity seen. Take `O=C(O)C1C2CCC(O2)C1C(=O)O` (stereo not drawn): the AC50 is 75.4 µM (active).

With `O=C(Nc1ccccc1)c1ccccc1I`, the compound was called inactive.

With `CC(O)CCO` (stereo not drawn), the call was inactive.

Turning to `CC(C)(C)OOC(C)(C)CCC(C)(C)OOC(C)(C)C`, the outcome was inactive.

In the case of `O=C(Oc1ccc(Br)cc1)N1CCN2CCC1CC2`, the call was inactive.

On to `[O-][Cl+]O`, for which the call was inactive.

With `Nc1ccc(Cl)cc1N`, the compound was called inactive.

For the compound `OCCCBr`, the compound was classed as inactive.

Turning to `CNC(=O)Oc1cccc2c1OC(C)(C)C2`, the result was inactive.

In the case of `N#CC(Br)(Br)C(N)=O`, the outcome was inactive.

For the compound `Cc1ccc(N=C=O)cc1N=C=O`, the call was inactive.

As to `c1ccc2c(c1)-c1cccc3cccc-2c13`, the result was inactive.

Consider `ClC1=C(Cl)C2(Cl)C3C(Cl)C=CC3C1(Cl)C2(Cl)Cl` (stereo not drawn), for which the compound was called inactive.

For `c1ccc(NNc2ccccc2)cc1`, the compound was classed as inactive.

Consider `O=Cc1ccco1`, for which the compound was called inactive.

Consider `CCOc1cccc(C2(N3CCN(c4ccccc4)CC3)CCC(C)CC2)c1` (stereo not drawn), for which the compound was called inactive.

As to `CCN(CC)N=O`, the compound was classed as inactive.
